# An excerpt weighted towards active compounds, which were near 1.5% of everything screened.
# DYRK1A inh – blocks rat Dyrk1A kinase activity; inhibition, % at 12.5 µM; ADP-Glo luminescence, NFATc1 peptide; Q63470; AID 504441; actives 0.43% (n = 310,000); in the data active means inhibition above about 50%;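 further: plate controls were vehicle with enzyme for no effect and no enzyme for full effect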
# PP1 inh – blocks human PP1-alpha phosphatase, a PP5 counter-screen | purified PP1alpha, OMFP fluorescence | inhibition, % at 6.7 µM | actives 0.9% (n = 320,000) | AID 2235;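 active means inhibition above the mean inhibition of all tested compounds plus 3 SD, computed separately for each screening campaign, cut at about 15% in these data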
# HIF activator – HIF pathway transcriptional activation; U2OS HRE-luciferase reporter, luminescence; normalized: DMSO 0%, desferrioxamine 100%; actives 0.32% (n = 300,000); AID 1910; activation, % at 7.5 µM (by protocol);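 active means mean activation of at least 10% of the iron chelator positive control signal, with at least half of replicates also reaching 10%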
# PP5 inh – blocks human protein phosphatase 5 activity; purified PP5c, OMFP substrate fluorescence; inhibition, % at 6.7 µM; actives 0.18% (n = 320,000); AID 1987;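 active means inhibition above the campaign's mean inhibition across all tested compounds plus 3 SD, cut at about 9.5% in these data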;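 further: 0% = DMSO only and 100% = 100 µM cantharidin control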
# STK33 inh – blocks human STK33 kinase activity; inhibition, % at 10 µM; AID 2661; purified STK33, MBP phosphorylation, ADP-Glo luminescence; actives 0.073% (n = 320,000);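 active means inhibition at or above 25%, using the most active replicate where run in duplicate; inactive means inhibition below 25%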
# Target sequence (Q9BYT3 whole entry, looked up): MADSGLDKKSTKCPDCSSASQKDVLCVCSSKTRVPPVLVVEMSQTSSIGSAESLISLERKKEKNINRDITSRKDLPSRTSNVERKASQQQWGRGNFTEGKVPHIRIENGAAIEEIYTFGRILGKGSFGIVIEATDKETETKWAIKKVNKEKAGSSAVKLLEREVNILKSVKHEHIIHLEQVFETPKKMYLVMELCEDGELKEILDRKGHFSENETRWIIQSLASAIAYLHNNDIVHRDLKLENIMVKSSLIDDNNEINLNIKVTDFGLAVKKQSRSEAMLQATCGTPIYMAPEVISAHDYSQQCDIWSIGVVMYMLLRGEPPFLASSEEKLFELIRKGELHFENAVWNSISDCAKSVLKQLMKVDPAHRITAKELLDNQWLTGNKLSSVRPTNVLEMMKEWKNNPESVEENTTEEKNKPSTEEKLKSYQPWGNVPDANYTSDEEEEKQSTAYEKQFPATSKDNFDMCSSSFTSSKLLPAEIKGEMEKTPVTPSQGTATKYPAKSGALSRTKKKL
# Numbers without * were called inactive; . = no result given.
SMILES,DYRK1A inh,PP1 inh,HIF activator,PP5 inh,STK33 inh
CC(OC(=O)Nc1ccccc1)C(=O)OC1CCCCC1 (stereo not drawn),1,.,.,.,.
Cc1ccccc1OCCN1C(=O)C(=O)c2cccc(C)c21,7,16*,0,1,-1
Cc1ccc(CNC(=O)c2ccc(CNS(=O)(=O)c3ccc4c(c3)C(C)(C)C(=O)N4C)cc2)o1,3,-3,0,0,1
COc1cc(/C=N/NC(=O)c2cncc(Br)c2)cc([N+](=O)[O-])c1O,5,17*,0,4,0
CC1(OC(=O)c2cccs2)C(=O)C=C2C=C(c3ccsc3)OC=C2C1=O (stereo not drawn),.,11,1,-1,0
O=Nc1ccc(O)c2ncccc12,5,-3,8,2,0
O=C1OCc2cc(NC(=O)C34CC5CC(CC(C5)C3)C4)ccc21,-2,-2,828*,2,0
Cc1nnsc1NC(=O)OCc1ccc(C(F)(F)F)cc1,-3,17*,0,2,-1
O=C(C1COc2ccccc2O1)N1CCN(c2nc3c(F)cc(F)cc3s2)CC1 (stereo not drawn),6,0,1,-1,-1
CCOC(=O)CN(C(=O)COc1ccc2c(C)cc(=O)oc2c1)c1ccc(OCC)cc1,-1,3,0,3,1
COC(=O)c1ccc(NC(=O)CSc2nnc(C)n2-c2ccccc2)cc1,13,-1,0,1,0
COc1ccc(N(CC(=O)N2CCN(c3ccccc3F)CC2)S(=O)(=O)c2ccc(C)cc2)cc1,-3,1,1,4,-2
Cc1ccc(NCCN(C)C)c2c(=O)c3cc(O)ccc3sc12,42,.,.,.,.
Cc1ccc(NC(=O)Nc2ccccc2C(=O)NCc2ccccc2)cc1,0,0,1,3,-3
CCN(CC)S(=O)(=O)c1ccc(N2CCOCC2)c(NC(=O)c2cccc3ccccc23)c1,0,0,46*,3,-1
O=C(NC(=S)Nc1ccccc1Br)C1CCC1,10,1,2,2,-2
Cc1ccc(Oc2ccc(-c3nc(N)nc(N)n3)cc2)cc1,47,0,.,2,1
CCOC(=O)CN1C(=O)CCSc2ccc(Cl)cc21,-3,-2,0,-1,-2
CCn1c2ccccc2c2cc(/C=N/n3cnnc3)ccc21,4,2,.,1,3
CC(=O)Oc1cc2cccc(OC(C)=O)c(=O)c2c(OC(C)=O)c1OC(C)=O,64*,3,0,3,6
CCOC(=O)Cc1cc(=O)n2[nH]c(-c3ccccc3)cc2n1,9,12,0,2,-1
Cc1ccc(-c2nn(CCC(=O)O)cc2/C=C\C(=O)c2ccc(Br)cc2)cc1,.,9,-1,0,36*
CCOC(=O)c1ccc(S(=O)(=O)NNC(=O)COc2ccccc2C)cc1,-8,4,999*,-1,-1
c1ccc(-c2ncc(-c3ccn[nH]3)s2)cc1,3,16*,0,0,0
CC1CCCCN1S(=O)(=O)c1cccc2nonc12 (stereo not drawn),-4,.,0,.,0
SMILES,DYRK1A inh,PP1 inh,HIF activator,PP5 inh,STK33 inh
CCCn1nc([N+](=O)[O-])c(C(C#N)c2nc3ccccc3o2)c(Cl)c1=O (stereo not drawn),3,9,0,4,1
Cc1nn(C)c(C)c1NC(=O)CSc1nc(-c2ccccc2Cl)nc2c1cnn2-c1ccccc1,-7,16*,-2,0,0
CCCn1c2ccccc2c2nnc(SCC(=O)OC)nc21,-3,-2,-1,0,-1
COc1cc(/C=N/NC(=O)CSc2cc(C)c(Br)cc2C)ccc1O,1,2,0,1,-1
CN1CCN(Cc2cc(COCc3ccccc3)c3cccnc3c2O)CC1,-3,22*,221*,-1,0
O=C(Cn1cnc2sc(-c3ccccc3)cc2c1=O)NCCc1ccccc1,1,0,0,0,0
S=c1[nH]nc(-c2ccco2)n1/N=C/c1cccs1,32,-3,58*,2,1
O=C(NCCc1ccccn1)c1nc(Cn2cc(Br)cn2)no1,-1,1,0,1,0
Cc1ccc(S(=O)(=O)N2CCN(c3ccccn3)CC2)cc1,.,-5,48*,2,1
CCn1c2ccc(/C(C)=N\O)cc2c2cc(/C(C)=N\O)ccc21,2,0,0,3,37*
COc1ccc(C(=O)NCCc2nc3cc([N+](=O)[O-])ccc3n2C)cc1,3,-3,26*,-1,-2
COc1cc(C(=O)Oc2ccccc2/C=N/NC(=O)c2ccc(C)cc2)cc(OC)c1OC,2,-2,9.6*,4,0
COc1ccccc1N1CCN(CC(=O)Nc2ccc(-n3cnnn3)cc2)CC1,.,2,-1,2,0
Cc1ccccc1-c1cc2nc(-c3ccc([N+](=O)[O-])cc3)cc(=O)n2[nH]1,-2,16*,0,0,-2
Cc1cc2cc(CNC(=S)NCc3ccccc3)ccc2n1C,-6,2,0,3,0
Cc1cc(C)nc(CCNC(=O)c2cc(COc3c(C)cccc3C)on2)n1,-1,-7,0,-2,-2
CC1CCCCC1NCC#CCOc1ccc(Cl)cc1 (stereo not drawn),-1,-2,0,3,0
CCOC(=O)c1c(NC(=O)CN2C(=O)NC3(CCC(C)CC3)C2=O)sc(C)c1-c1ccc(C)cc1 (stereo not drawn),7,-2,39*,0,0
CCOC(=O)Cc1cc(=O)n2[nH]c(C)c(-c3ccccc3)c2n1,28,15*,-2,1,0
COc1ccccc1CC(NC(C)=O)C(=O)NC1CCN(S(=O)(=O)c2ccccc2)CC1 (stereo not drawn),10,.,-4,.,.
CCCCCCC(=O)Nc1nc(C)c(-c2csc(Nc3ccc(Cl)cc3)n2)s1,57*,2,-4,2,-1
CCC(=O)NC(c1ccc(C)cc1)c1ccc2cccnc2c1O (stereo not drawn),.,1,97*,0,-3
O=C(c1ccc(F)cc1)N(Cc1cccs1)C1CCS(=O)(=O)C1 (stereo not drawn),.,0,167*,2,0
Cc1ccc(S(=O)(=O)N2CCN(CC(O)c3ccccc3)CC2)cc1C (stereo not drawn),4,-4,-1,-2,-1
CCC(=O)NC(c1cccs1)c1cc(Cl)c2cccnc2c1O (stereo not drawn),-4,12,31*,1,-1
CC(=O)N1CCC(=NNC(=O)c2cc3ccccc3cc2O)CC1,11,2,45*,0,2
Cc1cc(C)c2[nH]c(=O)c(CN(Cc3cccs3)C(=S)NCc3ccco3)cc2c1,-7,16*,2,2,4
O=C(NCc1cc(C(F)(F)F)ccc1Cl)c1cccc2c1C(=O)c1ccc(Cl)cc1S2(=O)=O,.,.,.,.,-1
Oc1c(Br)cc(Br)cc1/C=N/NC(=S)N[C@H]1CC2C=CC1C2 (stereo partly drawn),7,17*,0,3,-1

# Bioassay records: PubChem, several laboratories
